# Laboratory results: PubChem BioAssay AID1159580 (chemical genetic matrix, 2015)
# Out of some 5,500 compounds screened, about 2,000 (36%) were called active. Roughly 18% stayed inconclusive and do not appear here. The list shows a part of the results. Unmarked numbers belong to inactive results. Cut-off read from the data, not from the text of the source: active = normalized growth mostly below about 0.91 (no sharp cut-off); inconclusive = no clear call, values can overlap the other calls; inactive = mostly above about 0.92.
# Test: chemical genetic growth profiling, strain panel (AID 1159580);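 note: tested at 20 µM; growth read once vehicle control cultures reached saturation at 30 °C; 1 = growth at the plate median or of vehicle wells; lower values mean less growth of the strain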
# Details: S. cerevisiae deletion strains, growth OD
compound,measurement,setting,value
CC(C)N(C(=O)CCl)c1ccccc1,normalized growth,"locus YAL013W, strain DEP1, hits give low values",1.03
same,normalized growth,"locus YAL021C, strain ccr4, hits give low values",1.03
same,normalized growth,"locus YAL026C, strain drs2, hits give low values",1.04
same,normalized growth,"locus YAL030W, strain snc1, hits give low values",1.02
same,normalized growth,"locus YBL061C, strain skt5, hits give low values",1.01
same,normalized growth,"locus YBR009C, strain hhf1, hits give low values",0.949
same,normalized growth,"locus YBR021W, strain FUR4, hits give low values",1.07
same,normalized growth,"locus YBR023C, strain chs3, hits give low values",1.02
same,normalized growth,"locus YBR171W, strain sec66, hits give low values",1.01
same,normalized growth,"locus YBR229C, strain ROT2, hits give low values",1.02
same,normalized growth,"locus YBR231C, strain swc5, hits give low values",0.991
same,normalized growth,"locus YBR279W, strain paf1, hits give low values",0.993
same,normalized growth,"locus YCL011C, strain gbp2, hits give low values",1.01
same,normalized growth,"locus YCL016C, strain dcc1, hits give low values",1.01
same,normalized growth,"locus YCL029C, strain bik1, hits give low values",1.02
same,normalized growth,"locus YCL061C, strain MRC1, hits give low values",1.02
same,normalized growth,"locus YCL069W, strain vba3, hits give low values",1.01
same,normalized growth,"locus YCR088W, strain abp1, hits give low values",1.03
same,normalized growth,"locus YDL005C, strain med2, hits give low values",1.04
same,normalized growth,"locus YDL035C, strain GPR1, hits give low values",1.04
same,normalized growth,"locus YDL040C, strain nat1, hits give low values",1
same,normalized growth,"locus YDL074C, strain BRE1, hits give low values",1.05
same,normalized growth,"locus YDL101C, strain DUN1, hits give low values",1.02
same,normalized growth,"locus YDL134C, strain PPH21, hits give low values",1.02
same,normalized growth,"locus YDL185W, strain tfp1, hits give low values",1.02
same,normalized growth,"locus YDL192W, strain arf1, hits give low values",1.01
same,normalized growth,"locus YDR001C, strain nth1, hits give low values",1.01
same,normalized growth,"locus YDR069C, strain doa4, hits give low values",0.979
same,normalized growth,"locus YDR101C, strain arx1, hits give low values",1.02
same,normalized growth,"locus YDR137W, strain rgp1, hits give low values",1.08
same,normalized growth,"locus YDR150W, strain NUM1, hits give low values",1.03
same,normalized growth,"locus YDR159W, strain sac3, hits give low values",1.01
same,normalized growth,"locus YDR162C, strain NBP2, hits give low values",1.03
same,normalized growth,"locus YDR195W, strain ref2",0.917
same,normalized growth,"locus YDR297W, strain sur2, hits give low values",1.03
same,normalized growth,"locus YDR318W, strain mcm21, hits give low values",1.02
same,normalized growth,"locus YDR334W, strain swr1, hits give low values",1.01
same,normalized growth,"locus YDR335W, strain msn5, hits give low values",1.01
same,normalized growth,"locus YDR388W, hits give low values",1.02
same,normalized growth,"locus YDR392W, strain spt3, hits give low values",0.649 (active)
same,normalized growth,"locus YDR502C, strain sam2, hits give low values",1.02
same,normalized growth,"locus YEL003W, strain gim4, hits give low values",1
same,normalized growth,"locus YEL037C, strain rad23, hits give low values",1.01
same,normalized growth,"locus YEL061C, strain CIN8 (second series), hits give low values",1.01
same,normalized growth,"locus YEL061C, strain CIN8, hits give low values",1.02
same,normalized growth,"locus YER015W, strain faa2, hits give low values",0.997
same,normalized growth,"locus YER016W, strain bim1, hits give low values",1.01
same,normalized growth,"locus YER110C, hits give low values",1.03
same,normalized growth,"locus YER111C, strain swi4, hits give low values",1.02
same,normalized growth,"locus YER155C, strain BEM2 (second series), hits give low values",1.01
same,normalized growth,"locus YER155C, strain BEM2, hits give low values",1.03
same,normalized growth,"locus YER167W, strain BCK2, hits give low values",1.03
same,normalized growth,"locus YFR010W, strain ubp6, hits give low values",0.985
same,normalized growth,"locus YGL078C, strain dbp3, hits give low values",1.03
same,normalized growth,"locus YGL086W, strain mad1, hits give low values",1.02
same,normalized growth,"locus YGL167C, strain pmr1, hits give low values",1.01
same,normalized growth,"locus YGL173C, strain kem1, hits give low values",1.03
same,normalized growth,"locus YGL227W, strain vid30, hits give low values",1.01
same,normalized growth,"locus YGL240W, strain doc1, hits give low values",0.977
same,normalized growth,"locus YGL248W, strain PDE1, hits give low values",1.04
same,normalized growth,"locus YGL253W, strain hxk2, hits give low values",0.941
same,normalized growth,"locus YGR078C, strain PAC10, hits give low values",1.02
same,normalized growth,"locus YGR135W, strain pre9, hits give low values",1.01
same,normalized growth,"locus YGR229C, strain SMI1, hits give low values",1.05
same,normalized growth,"locus YGR252W, strain gcn5, hits give low values",0.958
same,normalized growth,"locus YHR013C, strain ard1, hits give low values",0.881
same,normalized growth,"locus YHR027C, strain rpn1, hits give low values",1.01
same,normalized growth,"locus YHR030C, strain SLT2, hits give low values",1
same,normalized growth,"locus YHR079C, strain IRE1 (second series), hits give low values",1.02
same,normalized growth,"locus YHR094C, strain hxt1, hits give low values",1.01
same,normalized growth,"locus YHR129C, strain ARP1, hits give low values",1.04
same,normalized growth,"locus YHR142W, strain chs7, hits give low values",1.01
same,normalized growth,"locus YHR200W, strain rpn10, hits give low values",1.02
same,normalized growth,"locus YIL066C, strain RNR3, hits give low values",1.01
same,normalized growth,"locus YIL073C, strain SPO22, hits give low values",0.961
same,normalized growth,"locus YIL125W, strain kgd1, hits give low values",1.03
same,normalized growth,"locus YIR030C, strain dcg1, hits give low values",1.02
same,normalized growth,"locus YJL092W, strain hpr5, hits give low values",1.03
same,normalized growth,"locus YJL095W, strain BCK1 (second series), hits give low values",1.01
same,normalized growth,"locus YJL095W, strain BCK1, hits give low values",1.02
same,normalized growth,"locus YJL115W, strain asf1, hits give low values",1.03
same,normalized growth,"locus YJL129C, strain trk1, hits give low values",1.23 [resistant] (active)
same,normalized growth,"locus YJL134W, strain LCB3, hits give low values",1.03
same,normalized growth,"locus YJL154C, strain vps35, hits give low values",1.02
same,normalized growth,"locus YJL164C, strain tpk1, hits give low values",0.999
same,normalized growth,"locus YJL166W, strain qcr8, hits give low values",0.955
same,normalized growth,"locus YJL168C, strain set2, hits give low values",1
same,normalized growth,"locus YJL187C, strain SWE1 (second series), hits give low values",1.02
same,normalized growth,"locus YJL187C, strain SWE1, hits give low values",1.02
